# In publication PMC4336329 (PLoS ONE, 2015):
# Hit rate of the full screen: of about 310,000 compounds, about 14,000 (4.5%) showed an effect of 50% or more. The effect is printed as a negative number. For the sample, strong results were picked, then their nearest neighbours and some compounds at random.
# Target: human ether-à-go-go-related gene (hERG) potassium channel (human, UniProt Q12809)
# Test: primary screen, population patch clamp on CHO cells stably expressing hERG; higher = less effect of the substance
# 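Note: peak tail current of the secondary pulse compared with the same well before compound.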
# Chain of human ether-à-go-go-related gene (hERG) potassium channel (Q12809 whole entry, looked up): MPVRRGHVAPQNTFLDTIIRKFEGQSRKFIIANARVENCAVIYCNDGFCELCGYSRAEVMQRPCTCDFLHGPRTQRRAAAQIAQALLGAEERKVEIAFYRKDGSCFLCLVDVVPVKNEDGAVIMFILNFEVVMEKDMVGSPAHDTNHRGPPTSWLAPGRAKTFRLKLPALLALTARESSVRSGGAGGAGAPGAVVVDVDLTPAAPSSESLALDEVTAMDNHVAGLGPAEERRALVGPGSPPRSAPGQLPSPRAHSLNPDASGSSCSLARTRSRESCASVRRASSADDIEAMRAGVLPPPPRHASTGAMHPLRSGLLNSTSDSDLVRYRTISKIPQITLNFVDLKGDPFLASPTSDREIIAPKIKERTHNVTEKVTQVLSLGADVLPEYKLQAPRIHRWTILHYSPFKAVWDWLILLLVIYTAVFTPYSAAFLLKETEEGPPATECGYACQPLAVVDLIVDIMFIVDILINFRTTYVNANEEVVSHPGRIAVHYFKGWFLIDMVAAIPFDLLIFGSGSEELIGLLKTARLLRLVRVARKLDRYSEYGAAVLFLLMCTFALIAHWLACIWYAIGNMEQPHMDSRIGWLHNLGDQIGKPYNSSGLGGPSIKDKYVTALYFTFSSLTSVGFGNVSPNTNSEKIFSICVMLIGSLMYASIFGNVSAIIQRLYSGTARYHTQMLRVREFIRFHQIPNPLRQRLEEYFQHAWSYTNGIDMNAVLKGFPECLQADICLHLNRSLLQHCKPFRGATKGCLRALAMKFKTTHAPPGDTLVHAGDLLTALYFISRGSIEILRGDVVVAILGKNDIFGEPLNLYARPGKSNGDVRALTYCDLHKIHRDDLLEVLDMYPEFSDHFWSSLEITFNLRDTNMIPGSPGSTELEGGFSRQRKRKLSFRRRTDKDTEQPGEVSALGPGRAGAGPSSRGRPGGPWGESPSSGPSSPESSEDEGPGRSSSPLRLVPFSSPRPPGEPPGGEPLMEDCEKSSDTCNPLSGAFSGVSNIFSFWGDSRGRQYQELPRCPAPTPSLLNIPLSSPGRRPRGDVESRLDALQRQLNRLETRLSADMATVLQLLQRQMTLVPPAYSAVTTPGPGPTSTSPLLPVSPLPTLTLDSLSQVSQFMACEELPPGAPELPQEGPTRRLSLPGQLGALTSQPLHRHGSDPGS
row,SMILES,"hERG current change (%, negative = inhibition) at 10uM"
1,CCN(CC)S(=O)(=O)c1ccc(N2CCN(CCOc3ccc(OC)cc3)CC2)nc1,-46.8%
2,COc1cccc(-n2nnc3c(=O)n(CC(=O)OCc4ccccc4)cnc32)c1,9.39%
3,O=C1NC(=Nc2ccccc2)c2ccc([N+](=O)[O-])cc21,3.21%
4,CC(=O)Nc1ccc(SC[C@H](Cc2ccccc2)N2CCN(CC(C)C)CCC2=O)cc1,-44.2%
5,COc1ccc(S(=O)(=O)N(CC(=O)O)c2ccc(C)cc2)cc1,4%
6,Cc1ccc2cc3cc(C(=O)NCc4ccco4)oc3nc2c1,-1.21%
7,Cc1ccc(C)c(N2CC(C(=O)O)CC2=O)c1 (centres unmarked),-2.08%
8,COC(=O)c1ccc(-c2nc(CN3CCC(C(=O)N4CCOCC4)CC3)c(C)o2)cc1,-7.65%
9,O=S(=O)(Cc1ccccc1)NCCc1cccc(Cl)c1,-5.57%
10,O=C(c1ccc2c3n(nc2c1)-c1ccccc1CO3)N1CCOCC1,-8.48%
11,CCCN(C(=O)CSc1nnc(-c2ccoc2C)n1N)C1CCS(=O)(=O)C1 (centres unmarked),5.3%
12,CC(C)c1ccc(NC(=O)c2ccc(Br)o2)cc1,3.82%
13,O=C1c2ccccc2C(=O)N1CCc1nc2ccccc2c(=O)n1Cc1ccco1,-61.8%
14,CCCn1ncc(CN2CCC(n3nccc3NC(=O)c3ccccc3Cl)CC2)c1C,-75.8%
15,CN(C)CCCN(C(=O)c1ccc([N+](=O)[O-])s1)c1nc2cc3c(cc2s1)OCCO3.Cl,-71.3%
16,Cc1ccccc1SCC(=O)OCC(=O)Nc1ccc(N(C)C)cc1,10.4%
17,COCCCNCCCCOc1ccc(Br)cc1Cl.O=C(O)C(=O)O,-67.1%
18,O=C(O)C1=C[C@H](c2ccc(C(F)(F)F)cc2)C[C@H](OCc2ccc(CO)cc2)O1,21.5%
19,Cc1ccc(NC(=O)CCNC(=O)c2ccc(Cl)cc2)cc1F,9.19%

row,SMILES,"hERG current change (%, negative = inhibition) at 10uM"
1,O=C(NCC1CCCO1)c1ccccc1NS(=O)(=O)c1cccs1 (centres unmarked),-5.56%
2,C=CCn1c(=O)c2ccccc2n2c(SCC(=O)Nc3sc(C(=O)N(CC)CC)c(C)c3C(=O)OCC)nnc12,-52.3%
3,COC(=O)c1ccccc1NC(=O)CN1CCC(NC(=O)c2ccccc2C)CC1,-39.9%
4,Cn1c(Cc2ccccc2)nnc1SCC(=O)N1CCN(c2ccccc2)CC1,-14.5%
5,CC1CCN(CC(=O)Nc2ccccc2C(=O)NC2CC2)CC1,-17.4%
6,COc1ccc(CN2CCN(Cc3cccc4nonc34)CC2CCO)c(C)c1C (centres unmarked),-68.3%
7,COc1ccc(OC)c(CCNC(=O)CC2(CC3=NS(=O)(=O)c4ccccc4N3)CCCC2)c1,-11.2%
8,COc1ccc(S(=O)(=O)N(C)C)cc1NC(C)C(=O)Nc1cccc(C#N)c1 (centres unmarked),-23.5%
9,COc1ccc(NC(=O)C2CCCN(c3c4c(nc5ncnn35)CCC4)C2)cc1 (centres unmarked),-61.6%
10,O=C1/C(=C\c2ccsc2)NC(=S)N1c1ccccc1,15.4%
11,COc1cc(Br)c(-c2sc(Nc3ccccc3)n[n+]2-c2ccccc2)cc1OC.[Cl-],-68.7%
12,COc1c(C)cc(Br)cc1C(=O)Nc1ccc(Cc2ccncc2)cc1,-3.5%
13,CCc1ccc(-c2cc(C)no2)cc1S(=O)(=O)N1CCOc2ccc(C)cc21,13.1%
14,COc1ccc(O)c(C=Nc2cc(NC(C)=O)c(Cl)cc2Cl)c1,2.95%
15,Fc1ccccc1NC(=S)NN(Cc1ccccc1)c1ccccc1,-13.9%
16,CCOC(=O)c1c(NC(=O)CCc2ccc(CC)o2)sc(C)c1C,1.97%
17,Cc1ncc([N+](=O)[O-])n1CC(=O)Nc1ccc(F)cc1F,13.3%
18,CCOC(=O)c1ncn2c1CN(C)C(=O)c1cc(F)ccc1-2,8.55%
19,CCOc1ccc(NC(=O)CCNC(=O)c2ccco2)cc1,6.08%

row,SMILES,"hERG current change (%, negative = inhibition) at 10uM"
1,CCn1c(SC)nnc1C1CCN(CC(=O)Nc2ccccc2N2CCOCC2)CC1,-31%
2,O=[N+]([O-])c1ccc2c(c1Nc1ccccc1Cl)=NC1(CCCCC1)N=2,3.29%
3,CS(=O)(=O)N(CC(=O)NCc1cccnc1)Cc1ccc(Cl)cc1,-30.1%
4,CN(C)S(=O)(=O)N1CCc2ccccc2C1,2.94%
5,CC(=O)c1ccc(-c2ccc(C(=O)NCC3CCCO3)o2)cc1 (centres unmarked),-50.5%
6,O=C(O)c1ccc2c(c1)S(=O)(=O)c1cc(Cl)ccc1C2=O,19.5%
7,CC(=O)N1CCN(c2ccc([N+](=O)[O-])c(-n3nc(C)cc3C)c2)CC1,-51.9%
8,COc1cccc(C(=O)NC2CC(C)(C)Cc3c2cnn3-c2cccc(F)c2)c1OC (centres unmarked),-52.3%
9,CCN(c1ccccc1)S(=O)(=O)c1ccc(NN)nc1,-12.2%
10,COC(/C=C/Nc1ccc(Br)cc1)=C(C#N)C#N,-39.3%
11,CCOc1ccccc1CN1CCN(Cc2ccc(C)o2)CC1CCO (centres unmarked),-37.9%
12,CCOC(=O)c1c(NC(=O)CSc2nc3ccc(C)cc3[nH]2)sc2c1CC(C)(C)NC2(C)C,-44.3%
13,CCOC(=O)C1CCN(S(=O)(=O)c2cccc(-c3cn4ccccc4n3)c2)CC1,-60.4%
14,Cc1c2cnn(CC(=O)N3CCC4(CC3)OCCO4)c(=O)c2c(C)n1Cc1ccccc1F,6.7%
15,O=C(NCCCn1ccnc1)c1cn(Cc2ccc(F)cc2)nn1,-9.7%
16,CCOc1cc2c(cc1OCC)-n1cccc1C(c1ccc(OC)c(OC)c1)NC2.Cl (centres unmarked),-30.2%
17,CCN1CCN(CC(=O)NC2CCCCC2)C(=O)C1=O,1.65%
18,CC(C)(C)c1ccc(C(=O)C2CCCN(C(=O)C3CCOCC3)C2)cc1 (centres unmarked),-7.14%
